Assay [1] is described as follows: ATG_CRE_CIS: Attagene CIS-FACTORIAL HepG2 Assay for human cAMP Responsive Element (CRE) binding protein 3 (AID 2282926). The settings on record: HepG2 CRE cis-reporter, Attagene multiplexed mRNA; actives raise or lower the signal. In outline: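 HepG2 cells transiently transfected with cis-element-driven multiple reporter transcription units; CRE reporter mRNA measured 24 h after dosing by RT-PCR, 6-FAM labelling, HpaI digestion and capillary electrophoresis. Bidirectional fit versus DMSO baseline.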

In assay [2] the target is CCAAT/enhancer-binding protein beta (Homo sapiens) (UniProt P17676). In words: ATG_C_EBP_CIS: Attagene CIS-FACTORIAL HepG2 Assay for human CCAAT/Enhancer Binding Protein (C/EBP) beta (AID 2282927). The settings on record: HepG2 Attagene cis-factorial transcription factor reporter; actives raise or lower the signal. Summed up: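 RT-PCR/capillary electrophoresis fluorescence of reporter mRNA, 24 h post-dose, in HepG2 cells carrying transfected cis-promoter reporter units. Bidirectional curve fitting against DMSO baseline captures gain or loss of signal.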

Assay [3] is described as follows: ATG_CMV_CIS: Attagene CIS-FACTORIAL HepG2 Assay for human CMV (Internal Marker) (AID 2282928).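 Also: endpoint acts as a background internal control marker rather than a target.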 The settings on record: HepG2 CMV promoter reporter, transcription factor profiling; actives raise or lower the signal. Summed up:
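Endogenous transcription factor activity read in HepG2 via transfected cis-promoter reporter units. After 24 h dosing, reporter mRNA measured by RT-PCR/capillary electrophoresis; gain or loss of signal fit relative to DMSO.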

Assay [4] in a line: ATG_DR4_LXR_CIS: Attagene CIS-FACTORIAL HepG2 Assay for human Liver X Receptor (LXR), DR4 submotif (AID 2282929). The settings on record: HepG2 Attagene DR4 cis-reporter, mRNA transcription; actives raise or lower the signal. In outline:
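After transient transfection with multiplexed cis-promoter reporter units, HepG2 cells received test chemicals for 24 h. Reporter mRNA induction, detected by fluorescence after RT-PCR and capillary electrophoresis, was scored relative to DMSO.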

The nature of assay [5]: ATG_AP_1_CIS: Attagene CIS-FACTORIAL HepG2 Assay for human Activator Protein 1 (AP-1) (AID 2282931). The settings on record: HepG2 Attagene cis-factorial AP-1 reporter mRNA; actives raise or lower the signal. Summed up:
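After 24 h incubation with test chemical, RNA from transfected HepG2 cells was reverse-transcribed, amplified, fluorescently labelled and digested before capillary electrophoresis. Reporters were driven by cis-regulatory promoters; activity fitted bidirectionally versus DMSO.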

Assay [6] is described as follows: ATG_BRE_CIS: Attagene CIS-FACTORIAL HepG2 Assay for human Bone Morphogenetic Protein (BMP) Response Element (BRE) (AID 2282933). The settings on record: HepG2 BMP response element reporter, Attagene transcription factor profiling; actives raise or lower the signal. In outline:
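Gain- or loss-of-signal was derived by bidirectional fitting against DMSO controls. The signal came from reporter mRNA, measured by RT-PCR and capillary electrophoresis, in HepG2 cells transiently carrying multiple reporter units and dosed for 24 h.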

Assay [7] is described as follows: ATG_E_Box_CIS: Attagene CIS-FACTORIAL HepG2 Assay for human Enhancer Box (E-box) (AID 2282936). The settings on record: HepG2 E-box cis-reporter transcription, actives raise or lower the signal. In outline: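 HepG2 cells transiently transfected with multiplexed cis-element reporter units sensing endogenous transcription factor activity; 24 h compound exposure. Reporter mRNA measured by RT-PCR, 6-FAM primer extension, HpaI digestion and capillary electrophoresis; bidirectional fit versus DMSO.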

The nature of assay [8]: ATG_M_19_CIS: Attagene CIS-FACTORIAL HepG2 Assay for M19 Transcription Factor (Internal Marker) (AID 2282939). The settings on record: HepG2 Attagene CIS-FACTORIAL M19 internal marker reporter; actives raise or lower the signal. In outline: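 Following a 24 h exposure, RNA from transfected HepG2 cells was reverse-transcribed, PCR-amplified with reporter-specific primers, end-labelled with 6-FAM and HpaI-digested before capillary separation. Values represent gain or loss versus DMSO.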

Assay [9] in a line: ATG_GATA_CIS: Attagene CIS-FACTORIAL HepG2 Assay for human GATA Binding Protein (AID 2282944). The settings on record: HepG2 GATA cis-element reporter, Attagene multiplex mRNA; actives raise or lower the signal. Summed up: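 DMSO serves as negative control and baseline for bidirectional fitting of reporter mRNA changes. HepG2 cells bearing transiently transfected cis-promoter reporters were exposed 24 h; transcripts detected via RT-PCR and capillary electrophoresis.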

A short description of assay [10]: ATG_ISRE_CIS: Attagene CIS-FACTORIAL HepG2 Assay for human Interferon Regulatory Factor 1 (IRF1) binding to an Interferon-Stimulated Response Element (ISRE) (AID 2282948). The settings on record: HepG2 ISRE cis-reporter (Attagene), mRNA transcription readout; actives raise or lower the signal. Summed up:
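Transfected HepG2 (multiple reporter transcription units, cis elements) dosed 24 h. RNA → oligo(dT) RT → PCR → 6-FAM primer extension → HpaI → CE. DMSO = negative control/baseline.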

The nature of assay [11]: ATG_M_32_CIS: Attagene CIS-FACTORIAL HepG2 Assay for M32 Transcription Factor (Internal Marker) (AID 2282949).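 Also: background control marker of the multiplexed CIS panel rather than a real target.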 The settings on record: HepG2 Attagene cis-factorial M32 reporter, mRNA; actives raise or lower the signal. In outline:
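Internal background marker read-out: RT-PCR/capillary electrophoresis fluorescence of reporter transcripts from transiently transfected HepG2 cells after 24 h chemical exposure. Activity fitted bidirectionally relative to DMSO negative control.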

A short description of assay [12]: ATG_M_06_CIS: Attagene CIS-FACTORIAL HepG2 Assay for M06 Transcription Factor (Internal Marker) (AID 2282950). The settings on record: HepG2 Attagene CIS-FACTORIAL M06 internal marker reporter; actives raise or lower the signal. In outline: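 Fluorescence-labelled RT-PCR products from cis-promoter reporter units, cut with HpaI and resolved by capillary electrophoresis, give the signal. Cells are human HepG2, dosed for 24 h. Serves as background control, fitted relative to DMSO.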

The nature of assay [13]: ATG_MRE_CIS: Attagene CIS-FACTORIAL HepG2 Assay for human Metal Responsive Element (MRE) (AID 2282954). The settings on record: HepG2 MRE cis-reporter transcription, Attagene multiplex; actives raise or lower the signal. Summed up:
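HepG2 cells transiently transfected with multiple cis-element reporter units measure endogenous MTF1-driven transcription. After 24 h compound exposure, reporter mRNA is quantified by RT-PCR with 6-FAM labelling, HpaI digestion and capillary electrophoresis; bidirectional fits versus DMSO.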

The target in assay [14] is Paired box protein Pax-6 (Homo sapiens) (UniProt P26367). In words: ATG_Pax6_CIS: Attagene CIS-FACTORIAL HepG2 Assay for human Paired Box 6 (PAX6) (AID 2282956). The settings on record: HepG2 CIS-FACTORIAL PAX6 reporter transcription, RNA readout; actives raise or lower the signal. In outline:
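Transient MRTU transfection of HepG2 → compound exposure 24 h → TriZol RNA, oligo(dT) RT → PCR, 6-FAM primer extension, HpaI cut → capillary electrophoresis; activity fitted both directions against DMSO.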

The nature of assay [15]: ATG_PXRE_CIS: Attagene CIS-FACTORIAL HepG2 Assay for human Pregnane X Receptor Element (PXRE) (AID 2282957). The settings on record: HepG2 Attagene CIS-FACTORIAL PXRE reporter, mRNA; actives raise or lower the signal. In outline: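 HepG2 cells transiently transfected with cis-element-driven multiplexed reporter units; after 24 h chemical exposure, reporter mRNA measured by RT-PCR, 6-FAM labelling, HpaI digestion and capillary electrophoresis. Bidirectional fitting relative to DMSO.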

A short description of assay [16]: ATG_Sox_CIS: Attagene CIS-FACTORIAL HepG2 Assay for human SRY-box transcription factor (SOX) (AID 2282960). The settings on record: HepG2 Attagene cis-factorial SOX reporter, mRNA; actives raise or lower the signal. In outline:
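Using transiently transfected HepG2 cells, reporter transcription driven by cis elements was assessed 24 h after dosing. Signal was fluorescence of capillary-separated RT-PCR products, with DMSO defining baseline activity.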

Assay [17] concerns the target Transcription factor Sp1 (Homo sapiens) (UniProt P08047). Put plainly: ATG_Sp1_CIS: Attagene CIS-FACTORIAL HepG2 Assay for human Specificity Protein 1 (Sp1) (AID 2282961). The settings on record: HepG2 Sp1 cis-reporter transcription, actives raise or lower the signal. Summed up: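 After transient transfection of HepG2 cells with cis-promoter reporter units and 24 h chemical treatment, reporter transcripts were quantified by RT-PCR and capillary electrophoresis fluorescence. Gain- and loss-of-signal fitted against DMSO.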

The nature of assay [18]: ATG_TA_CIS: Attagene CIS-FACTORIAL HepG2 Assay for human TA Basal Promoter (AID 2282964). The settings on record: HepG2 Attagene CIS-factorial TA basal promoter reporter; actives raise or lower the signal. In outline:
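Multiplexed mRNA reporter assay, HepG2, 24 h. Reporter cDNA amplified, 6-FAM primer-extended, HpaI-cut, CE-sized; DMSO = negative control and baseline.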

Assay [19] can be described thus: ATG_TCF_b_cat_CIS: Attagene CIS-FACTORIAL HepG2 Assay for human T-Cell-Factor with beta-catenin (TCF/b-cat) (AID 2282965). The settings on record: HepG2 TCF/beta-catenin cis-reporter transcription, actives raise or lower the signal. Summed up: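 HepG2 cells transiently transfected with multiple cis-promoter-regulated reporter transcription units, so endogenous transcription factor activity is measured. Reporter mRNA read 24 hours after dosing by RT-PCR, fluorescent labelling and capillary electrophoresis; bidirectional fitting against DMSO.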

The nature of assay [20]: ATG_TAL_CIS: Attagene CIS-FACTORIAL HepG2 Assay for human TAL Basal Promoter (AID 2282966).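 Also: background control endpoint measuring basal TAL promoter reporter mRNA not a specific factor.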 The settings on record: HepG2 Attagene cis-factorial TAL promoter reporter; actives raise or lower the signal. In outline: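 HepG2 cells transiently transfected with multiplexed cis-promoter reporter units, dosed 24 h. Reporter mRNA quantified by RT-PCR, 6-FAM labelling, HpaI digestion and capillary electrophoresis; TAL basal promoter serves as background control, fitted bidirectionally versus DMSO.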

The source made the active and inactive calls. The calls were made as follows: active = hit-call score of the fitted dose curve at least 0.9, where 1 is the maximum; inactive = score below 0.9.

Transcription factor Sp1 (Homo sapiens), sequence (P08047 whole entry, looked up): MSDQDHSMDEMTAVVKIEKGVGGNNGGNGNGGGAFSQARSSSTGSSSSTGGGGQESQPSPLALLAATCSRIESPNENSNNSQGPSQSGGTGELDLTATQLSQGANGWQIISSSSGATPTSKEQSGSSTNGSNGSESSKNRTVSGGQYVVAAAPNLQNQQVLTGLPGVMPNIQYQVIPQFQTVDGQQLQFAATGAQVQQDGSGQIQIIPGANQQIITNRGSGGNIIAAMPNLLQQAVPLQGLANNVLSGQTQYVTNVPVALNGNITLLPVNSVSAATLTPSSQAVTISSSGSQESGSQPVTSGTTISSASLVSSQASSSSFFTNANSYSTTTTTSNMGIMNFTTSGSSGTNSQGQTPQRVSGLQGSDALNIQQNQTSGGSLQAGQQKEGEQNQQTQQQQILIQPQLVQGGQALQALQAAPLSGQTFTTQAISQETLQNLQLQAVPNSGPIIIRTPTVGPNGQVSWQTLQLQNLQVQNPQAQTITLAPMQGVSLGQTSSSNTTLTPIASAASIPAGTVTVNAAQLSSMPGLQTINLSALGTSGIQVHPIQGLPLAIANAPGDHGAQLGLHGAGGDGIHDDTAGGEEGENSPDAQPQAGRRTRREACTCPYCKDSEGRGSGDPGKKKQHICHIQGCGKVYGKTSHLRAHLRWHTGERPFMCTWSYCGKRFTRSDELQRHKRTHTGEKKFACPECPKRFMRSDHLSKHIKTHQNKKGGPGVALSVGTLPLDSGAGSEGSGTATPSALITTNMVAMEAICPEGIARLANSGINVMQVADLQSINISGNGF
CCAAT/enhancer-binding protein beta (Homo sapiens), sequence (P17676 whole entry, looked up): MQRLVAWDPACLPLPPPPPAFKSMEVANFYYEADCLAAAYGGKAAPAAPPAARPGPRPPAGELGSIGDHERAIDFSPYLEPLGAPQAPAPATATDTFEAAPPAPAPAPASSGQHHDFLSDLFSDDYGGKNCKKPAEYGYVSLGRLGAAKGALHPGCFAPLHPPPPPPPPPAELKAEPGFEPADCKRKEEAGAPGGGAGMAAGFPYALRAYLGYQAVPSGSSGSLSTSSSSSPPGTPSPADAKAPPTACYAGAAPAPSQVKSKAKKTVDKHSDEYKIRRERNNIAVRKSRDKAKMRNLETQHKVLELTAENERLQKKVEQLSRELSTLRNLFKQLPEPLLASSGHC
Paired box protein Pax-6 (Homo sapiens), sequence (P26367 whole entry, looked up): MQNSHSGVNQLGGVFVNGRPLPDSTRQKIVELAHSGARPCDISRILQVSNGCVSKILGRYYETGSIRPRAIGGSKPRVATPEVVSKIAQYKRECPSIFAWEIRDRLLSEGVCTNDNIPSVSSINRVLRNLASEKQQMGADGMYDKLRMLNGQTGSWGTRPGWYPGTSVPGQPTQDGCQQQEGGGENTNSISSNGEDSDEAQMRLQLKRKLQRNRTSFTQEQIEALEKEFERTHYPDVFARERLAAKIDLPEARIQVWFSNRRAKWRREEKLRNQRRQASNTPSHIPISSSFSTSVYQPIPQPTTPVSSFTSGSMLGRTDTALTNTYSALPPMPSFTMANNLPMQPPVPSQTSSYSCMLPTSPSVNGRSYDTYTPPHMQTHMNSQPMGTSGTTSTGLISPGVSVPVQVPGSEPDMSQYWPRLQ

For the compound `CCC(C)=NO`, the outcome in [1], in assay [2], in assay [3], in assay [4], in assay [5] and in [6] was inactive. Besides, the outcome in assay [7], in [8], in assay [9], in [10], in [11] and in assay [12] was inactive. For the same compound, the compound was classed as inactive in assay [13], in assay [14], in assay [15], in [16], in [17] and in [18]. For the same compound, the outcome in assay [19] and in [20] was inactive.
Consider `O=C(c1ccccc1)c1ccccc1O`, for which the compound was classed as inactive in assay [1], in assay [2], in assay [3], in assay [5], in assay [6] and in assay [7]. For the same compound, the compound was classed as inactive in assay [8], in assay [9], in [11], in [12], in [13] and in assay [14]. Also, the call in assay [16], in assay [17], in assay [18] and in [20] was inactive. The AC50 in [4] is 162 µM (active); in assay [10], 161 µM (active); in [15] it was 26.7 µM (active); in assay [19], 129 µM (active).
As for `CN(C)Cc1cc(C(C)(C)C)c(O)c(C(C)(C)C)c1`, the compound was called inactive in [1], in assay [2], in [3], in [4], in [5] and in assay [6]. Besides, the outcome in assay [7], in assay [8], in assay [9], in [10], in [11] and in [12] was inactive. The call in assay [13], in assay [14], in assay [16], in [17], in assay [18] and in assay [19] was inactive. Also, the outcome in [20] was inactive. Moreover, in assay [15], the AC50 was 3.41 µM (active).
Consider `O=C(C(=O)c1ccccc1)c1ccccc1`, for which the call in assay [1], in [2], in assay [3], in assay [4], in assay [5] and in assay [6] was inactive. Further, the result in assay [7], in [8], in assay [9], in [10], in [11] and in [12] was inactive. Besides, the outcome in assay [13], in assay [14], in assay [16], in assay [17], in [18] and in assay [19] was inactive. Also, the outcome in assay [20] was inactive. Also, in [15], the AC50 was 42.8 µM (active).

The term AC50 denotes the concentration at which the activity in the assay is half-maximal.

The record behind these values is PubChem BioAssay (EPA / NIEHS).
